The values below come from ChEMBL document CHEMBL4513216, “Probing the Open Global Health Chemical Diversity Library for Multistage-Active Starting Points for Next-Generation Antimalarials” (ACS Infect Dis, 2020).

Each structure is given as a SMILES string. About 8,600 (12%) of roughly 69,000 compounds showed an effect of 50% or more. This excerpt belongs to a sample that is enriched for strong results.

The test system of this test is Plasmodium berghei. The test can be described thus: Screen against P. berghei liver stage (PbLuc), transformed with Luciferase, at 10uM. Format: functional, HepG2. The following applies: tested at 10 uM.
`CN(C)C[C@]12COC[C@H]1CN(Cc1ccc3c(c1)OCO3)C2`: the INHIBITION came out at 28.5%.

Consider `Cn1ccnc1CN1CCCC(Cc2ccnc3ccncc23)CC1` (centres undefined), for which the INHIBITION amounted to 29.3%.

In the case of `COc1ccc(C(=O)N2CCN(C(=O)CCCc3cn[nH]c3)CC2)cc1`, the INHIBITION came to 26.4%.

Turning to `O=C1N(Cc2ccc(F)c(F)c2)CCCC1(O)CNCc1cccnc1` (centres undefined), the INHIBITION stood at 60.9%.

Turning to `FC(F)(F)c1cccc(CNc2nccc(C(F)(F)F)n2)c1`, the INHIBITION was -24.2%.

As to `COc1ncc(C(=O)NCc2ccccc2)cn1`, the INHIBITION is listed as 64.2%.

For the compound `CC(C)NC(=O)Nc1ccc(CS(C)(=O)=O)cc1`, the INHIBITION was 28.3%.

In the case of `CCN(CC)C(=O)c1nc2c(s1)CCN(Cc1cccc(OC)c1)CC2`, the INHIBITION was 66.8%.

As to `O=C1NCCCCC1SCc1coc(-c2ccc(F)cc2)n1` (centres undefined), the INHIBITION was found to be 82.7%.

`CCOc1ccc(CN(C)C2CCN(c3cc(C)nn3C)C2=O)cc1` (centres undefined): the INHIBITION stood at 24.7%.

Turning to `O=C(c1ccncc1F)N1CCc2ncnc(-c3ccncc3)c2CC1`, the INHIBITION amounted to -7.39%.

For `CCCn1cnnc1CNC1CCCC1`, the INHIBITION is listed as 9.91%.

As to `Cc1nonc1CN(C)c1nc(-c2cccnc2)nc2c1CCNC2`, the INHIBITION turned out to be 81.1%.

Take `CCc1nc(C)sc1CN1CC[C@](O)(CC)[C@H](O)C1`: the INHIBITION is reported as -31.7%.

As for `Cc1ccccc1OCCN(C)C(=O)NC(C)c1nncn1C` (centres undefined), the INHIBITION was found to be 35.9%.

Regarding `CCn1ccnc1CN1CCCN(C(=O)c2cnc(C)cn2)CC1`, the INHIBITION was -4.16%.

Take `O=C(c1ccncc1F)N1CCc2onc(COc3cccnc3)c2C1`: the INHIBITION came out at 29.9%.

Turning to `O=C(NC1CC1)c1ccnc(N2CCOC(c3ccc(Cl)cc3)C2)c1` (centres undefined), the INHIBITION came to 67.7%.

Take `Cc1cc(C2CCC2)nc(NCC(C)(C)N2CCOCC2)n1`: the INHIBITION is listed as 9.52%.

With `COc1cccc(-c2cc(C(=O)Nc3nc[nH]n3)[nH]n2)c1`, the INHIBITION was -43.7%.

Turning to `CCOc1cc(CNCc2cnc(C)cn2)c(Cl)cc1OC(C)C`, the INHIBITION stood at 63.5%.

For `O=C1[C@H]2CN(CC3CCOCC3)C[C@H]2CN1Cc1cccc(F)c1`, the INHIBITION was -53.6%.

As for `CCOCCS(=O)(=O)c1nnc(NCCOC)s1`, the INHIBITION stood at 12.2%.

Regarding `O=C(CCc1c(F)cccc1F)N1CCCCC1Cn1cccn1` (centres undefined), the INHIBITION stood at 15.6%.

As to `COCC(=O)N[C@H]1C[C@@H](C(=O)NCCc2cccc(Cl)c2)N(C)C1`, the INHIBITION worked out at 31.1%.

With `Cc1nc(C)n(CC2CCCCN2CCOc2cccc(C#N)c2)n1` (centres undefined), the INHIBITION was 21.5%.

With `OC1CCN(c2nc(-c3ccccc3)no2)CC1`, the INHIBITION came out at -3.74%.

As for `Cc1nc(C(=O)NS(=O)(=O)c2cccc(C#N)c2)cs1`, the INHIBITION turned out to be 61.1%.

`Cc1nc(-c2ccsc2)ccc1C(=O)NCCC(=O)N1CCCC1`: the INHIBITION is on record as 49.6%.

As to `c1cnc(N2C[C@H]3CCC[C@@H](CN4CCCC4)[C@H]3C2)nc1`, the INHIBITION is on record as 9.97%.

Turning to `Cn1cncc1CNC1CC2(CCN(CC3CC3)CC2)c2ccccc21` (centres undefined), the INHIBITION is on record as 45.2%.

On to `O=C(c1ccccc1OC1CCCC1)N1CCCC(n2cncn2)C1` (centres undefined), for which the INHIBITION is reported as 49.8%.

On to `CN1CCC(N(C)C(=O)CSc2ccc(F)c(F)c2)C1=O` (centres undefined), for which the INHIBITION was -0.897%.

With `COc1ncccc1CNC(=O)NC1CCCOc2ccccc21` (centres undefined), the INHIBITION is given as 10%.

For the compound `CCc1nc(CN2CCN(C(C)c3nc(C4CC4)no3)CC2)no1` (centres undefined), the INHIBITION is on record as -23.9%.

As for `CCOCCCC(=O)NCc1cn2cc(Br)ccc2n1`, the INHIBITION stood at 11.1%.

Consider `Cn1cnnc1CCNC(=O)c1cnn(Cc2ccccc2)c1`, for which the INHIBITION is given as 10.7%.

As to `COc1cccc(-c2ccnc3nc(N4CCCCC4)[nH]c(=O)c23)c1`, the INHIBITION is recorded as 14.3%.

For the compound `CSc1ccc(-c2nc(CN3CCC(CN)C3)c(C)o2)cc1` (centres undefined), the INHIBITION came out at -70.3%.

For `Cc1cc(C(F)(F)F)nc(CNC(=O)CCn2cccn2)n1`, the INHIBITION came out at 58.1%.

Turning to `Cc1nn(C)cc1C(=O)NCc1csc(C2CC2)n1`, the INHIBITION is 18.3%.

Turning to `COc1cccc(CN2CC[C@H](c3nnc(C)o3)C2)c1`, the INHIBITION is reported as -30%.

Consider `Cc1nc(C)c(C(=O)N2CCCC(n3ccnc3C)C2)s1` (centres undefined), for which the INHIBITION was determined as 21.7%.

For `Cc1cn2nc(N3CCN(Cc4c(C)noc4C)CC3)sc2n1`, the INHIBITION is reported as 58.5%.

Consider `Cc1nc(Nc2ccc(Cl)cn2)sc1C(=O)NC(C)C`, for which the INHIBITION was -86.5%.

Turning to `CNC(=O)C1CCN(c2nccc(CCC(F)(F)F)n2)C1` (centres undefined), the INHIBITION worked out at 50.1%.

For the compound `Fc1ccc(N2CCOC(Cc3cccnc3)C2)cc1` (centres undefined), the INHIBITION is recorded as 7.52%.

As to `CCCc1ccc(S(=O)(=O)NC2(CC(N)=O)CCC2)cc1`, the INHIBITION was 51.3%.

For the compound `OCC1(O)CCCN(Cc2ccccc2OCCc2ccccc2)CC1` (centres undefined), the INHIBITION was 52.6%.

Turning to `Cc1c(C(=O)NC2CCCC2)nnn1-c1ccccc1`, the INHIBITION was -133%.

Turning to `Cc1nn(C)cc1-c1cc(C(=O)NCC(C)(C)c2ccc(F)cc2)n[nH]1`, the INHIBITION is given as 5.75%.

Turning to `CC(C)N(CCO)C(=O)c1cc(COc2ccc3c(c2)CCCC3)on1`, the INHIBITION is recorded as -15.6%.

Regarding `Cc1nc(CN2C[C@@H]3CN(C(=O)NC(C)C)C[C@@H]3C2=O)cs1`, the INHIBITION is 11.3%.

For the compound `CCOCCN1CCN(Cc2nnc(C3CC3)o2)CC1`, the INHIBITION was found to be 12.6%.

On to `O=c1[nH]c(CCN2CCCCC2Cn2cccn2)nc2ccccc12` (centres undefined), for which the INHIBITION is reported as 36.1%.

As for `CN(Cc1n[nH]c2c1CCC2)c1nc(C2CCCC2)nc2c1CNC2`, the INHIBITION amounted to 26.8%.

Take `CN(C(=O)c1cccc(C#N)c1)c1nnc(C2CCOC2)s1` (centres undefined): the INHIBITION is 24.45%.

Consider `O=C([C@H]1C[C@@H]2[C@@H](C1)OCCN2CC1CC1)N1CCCC1`, for which the INHIBITION worked out at 5.36%.

`Cc1ncsc1C(=O)N1CCCC(c2cc(C(F)F)n3ncnc3n2)C1` (centres undefined): the INHIBITION amounted to 5.11%.
